{"source": "PubChem BioAssay AID623877", "about": "(Johns Hopkins Ion Channel Center, 2012)", "note": "Out of some 340,000 compounds screened, about 1,000 (0.29%) were called active.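 The calls were made as follows: active = fluorescence-ratio B-score plate-corrected deviation score at least 3 library SD below zero, with starting fluorescence score within 5 deviations; inactive = the rest.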 Many of the other results were omitted from the sample, so actives are more common in it than they were.", "data": [{"biological_target": "Anoctamin-1 (Mus musculus) (UniProt Q8BHY3)", "sequence (Q8BHY3 whole entry, looked up)": "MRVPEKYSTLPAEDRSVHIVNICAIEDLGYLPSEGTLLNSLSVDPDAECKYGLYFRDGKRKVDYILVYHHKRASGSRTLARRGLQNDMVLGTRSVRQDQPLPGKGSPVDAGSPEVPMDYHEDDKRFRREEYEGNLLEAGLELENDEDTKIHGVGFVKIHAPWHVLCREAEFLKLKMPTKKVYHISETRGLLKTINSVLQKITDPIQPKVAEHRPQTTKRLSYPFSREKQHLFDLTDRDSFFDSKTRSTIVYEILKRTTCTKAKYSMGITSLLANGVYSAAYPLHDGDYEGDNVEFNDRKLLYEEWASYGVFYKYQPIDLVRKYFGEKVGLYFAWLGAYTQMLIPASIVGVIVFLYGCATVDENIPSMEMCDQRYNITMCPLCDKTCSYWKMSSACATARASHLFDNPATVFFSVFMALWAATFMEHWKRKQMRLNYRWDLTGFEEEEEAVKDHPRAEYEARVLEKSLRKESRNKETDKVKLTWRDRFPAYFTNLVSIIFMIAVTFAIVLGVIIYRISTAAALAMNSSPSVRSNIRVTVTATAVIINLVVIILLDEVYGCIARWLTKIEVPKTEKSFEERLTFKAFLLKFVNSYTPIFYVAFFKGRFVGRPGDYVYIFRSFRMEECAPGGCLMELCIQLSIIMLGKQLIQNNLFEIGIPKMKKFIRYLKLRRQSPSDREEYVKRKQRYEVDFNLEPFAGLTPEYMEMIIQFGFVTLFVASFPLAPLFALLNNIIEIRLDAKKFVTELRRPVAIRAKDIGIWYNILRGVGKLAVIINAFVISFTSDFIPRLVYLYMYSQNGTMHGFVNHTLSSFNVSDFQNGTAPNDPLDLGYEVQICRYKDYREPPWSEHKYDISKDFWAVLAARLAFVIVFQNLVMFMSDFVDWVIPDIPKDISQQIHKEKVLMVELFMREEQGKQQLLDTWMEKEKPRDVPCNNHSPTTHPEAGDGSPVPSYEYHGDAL", "test": "mouse ANO1 channel activation – cell-based, HTS, primary screen (AID 623877);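 as to B-score: channel opened by trigger with iodide after compound preincubation; score built on the fluorescence ratio of max minus min over baseline; more negative score means more quench and so TMEM16A activation or potentiation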", "settings": "HEK293 TMEM16A/YFP-H148Q/I152L, iodide quench fluorescence, at 10 µM; active compounds read low", "values": [{"smiles": "O=C(CCl)N(Cc1cccc([N+](=O)[O-])c1)c1cccc(Cl)c1", "B-score": "inactive"}, {"smiles": "NC(=O)C1CCN(C(=O)c2cn(-c3ccccc3)nc2-c2cccnc2)CC1", "B-score": "inactive"}, {"smiles": "COc1ccc(Cn2c(=O)cc(C)[nH]c2=S)cc1", "B-score": "inactive"}, {"smiles": "COc1ccc(CCCc2nnc(SCc3nc4ccccc4c(=O)[nH]3)n2C)cc1", "B-score": "inactive"}, {"smiles": "Cc1ccc(C(=O)NC(=S)NCc2cccnc2)cc1", "B-score": "inactive"}, {"smiles": "COc1ccc(C(=O)N(C)Cc2ccc(OC)c(OC)c2OC)cc1S(=O)(=O)N1CCOCC1", "B-score": "inactive"}, {"smiles": "C/C=C/C(=O)OCc1csc(CC(=O)Nc2ccccc2C)n1", "B-score": "inactive"}, {"smiles": "CCOC(=O)c1cc(NC(=O)c2ccc(Cl)cc2)c(=O)oc1-c1ccccc1", "B-score": "inactive"}, {"smiles": "O=C(c1c(F)cccc1Cl)N1CCN(c2ccccn2)CC1", "B-score": "inactive"}, {"smiles": "CC(C)N(Cc1nnc(-c2ccc(Cl)cc2)o1)C(=O)C1=COCCO1", "B-score": "inactive"}, {"smiles": "CN(C)S(=O)(=O)c1ccc(N2CCCC2)c(C(=O)NCc2ccccc2)c1", "B-score": "inactive"}, {"smiles": "O=C(NCCCc1ccccc1)c1cc(COc2c(F)cccc2F)on1", "B-score": "inactive"}, {"smiles": "CSc1ccc(CNCCN2CCOCC2)cc1", "B-score": "-9.5 (active)"}, {"smiles": "Nn1c(SCC(=O)NC2CCCc3ccccc32)nnc1C1CC1", "note": "(stereo unspecified)", "B-score": "inactive"}, {"smiles": "Cc1ccc(CCNC(=O)C2CCN(S(=O)(=O)N3CCCC3)CC2)cc1", "B-score": "inactive"}, {"smiles": "O=C(C(Cl)Cl)N1CCN(c2ccccn2)CC1", "B-score": "inactive"}, {"smiles": "O=c1oc2ccccc2c(=O)c2ccccc12", "B-score": "inactive"}, {"smiles": "CC(=O)OC(C)C[N+](C)(C)C", "note": "(stereo unspecified)", "B-score": "-7.27 (active)"}, {"smiles": "O=C(CN1CCCSc2ccccc21)N1CCN(S(=O)(=O)c2cccc(F)c2)CC1", "B-score": "-45.3 (active)"}, {"smiles": "Cc1cccc(NC(=S)Nc2ccc(Cl)c(Cl)c2)c1", "B-score": "inactive"}, {"smiles": "Oc1c(Cl)cc(Cl)c(Cl)c1Cc1c(O)c(Cl)cc(Cl)c1Cl", "B-score": "-5.49 (active)"}, {"smiles": "COc1ccc(Cl)cc1NC(=O)Cn1nc(-c2ccc(C)cc2)n(C)c1=S", "B-score": "inactive"}, {"smiles": "CCN(CCCCOC(=O)c1ccc(OC)c(OC)c1)C(C)Cc1ccc(OC)cc1", "note": "(stereo unspecified)", "B-score": "-9 (active)"}, {"smiles": "Cc1ccc(Cl)cc1N1CCN(C(=O)c2cccc3c(=O)c(C)c(-c4ccccc4)oc23)CC1", "B-score": "inactive"}, {"smiles": "Cc1ccc(CNC(=O)c2cccnc2Cl)cc1", "B-score": "inactive"}, {"smiles": "CCCC(C)n1[nH]c(=O)c2c(C)cc(C)nc21", "note": "(stereo unspecified)", "B-score": "inactive"}, {"smiles": "CC(C)N(Cc1ccccc1)C(=O)COC(=O)c1cnccn1", "B-score": "inactive"}, {"smiles": "COC1=C/C(=C/c2c(N)n3nc(CC(=O)N4CCOCC4)sc3nc2=O)C=CC1=O", "B-score": "-12.3 (active)"}, {"smiles": "O=S(=O)(NC(=S)Nc1ccccc1)c1ccc(F)cc1", "B-score": "inactive"}, {"smiles": "Cc1ccc(-c2csc(C(C#N)=C(O)CN3CCN(C(=O)c4ccco4)CC3)n2)cc1", "B-score": "inactive"}, {"smiles": "CCn1cc(CNC(=O)c2cc([N+](=O)[O-])c(C)c([N+](=O)[O-])c2)cn1", "B-score": "inactive"}, {"smiles": "CCOC(=O)CSc1nnc(CNC(=O)Cc2ccccc2)n1-c1ccccc1OC", "B-score": "inactive"}, {"smiles": "CC(C)NC(=O)NC(=O)CSc1nnc(-c2ccccc2F)n1N", "B-score": "inactive"}, {"smiles": "O=C(CSc1nncs1)NC1CCCc2ccccc21", "note": "(stereo unspecified)", "B-score": "inactive"}, {"smiles": "Oc1cc2c(cc1O)CN(C(=S)NCCc1ccc(Cl)cc1)CCC2", "B-score": "inactive"}, {"smiles": "CSc1nc2sc3c(c2c(=O)[nH]1)CCc1ccccc1-3", "B-score": "inactive"}, {"smiles": "Cc1ccc2c(c1)-c1c(ssc1=S)C(C)(C)N2C(=O)CN1C(=O)c2ccccc2C1=O", "B-score": "inactive"}, {"smiles": "O=C(NCCN1CCOCC1)c1cccc(S(=O)(=O)Nc2ccc(F)cc2)c1", "B-score": "inactive"}, {"smiles": "CCOc1cc(C(=O)N(Cc2ccccc2)c2ccc(C)cc2)ccc1OCC(=O)N1CCOCC1", "B-score": "inactive"}, {"smiles": "COc1ccc(Cn2c(O)c(/C=C3/C=CC=N3)c(=O)[nH]c2=O)cc1", "B-score": "-5.62 (active)"}, {"smiles": "Cc1cc(C)n2nc(C(=O)N(C)C(c3ccccc3)c3ccccc3)nc2n1", "B-score": "inactive"}, {"smiles": "COc1ccc(NC(=O)Cn2nnc(C(=O)NCCc3ccc(OC)c(OC)c3)c2N)cc1", "B-score": "inactive"}, {"smiles": "Cc1ccc(-c2nn(-c3ccccc3)cc2C(=O)NC2CCC(O)CC2)cc1", "note": "(stereo unspecified)", "B-score": "inactive"}, {"smiles": "NC(=O)c1ccc(NC(=O)COC(=O)c2c3c(nc4ccccc24)/C(=C\\c2ccc4c(c2)OCO4)CCC3)cc1", "B-score": "-6.02 (active)"}, {"smiles": "C=CCC1=C/C(=C\\c2c(N)n3nc(CC(=O)N4CCOCC4)sc3nc2=O)C=C(OC)C1=O", "B-score": "inactive"}, {"smiles": "C#CCOCCOCCOCCNc1nc(N2CCN(C(=O)CCCCCCCCCCNC(=O)[C@H]([C@@H](C)CC)n3cc(CCCCN=C(N)N)nn3)CC2)nc(N2CCN(C(=O)CCCCCCCCCCNC(=O)[C@H](CO)n3cc(CCCSC)nn3)CC2)n1", "B-score": "-27.8 (active)"}, {"smiles": "O=C1c2ccccc2C(=O)N1CCCCCCN1C(=O)c2ccccc2C1=O", "B-score": "inactive"}, {"smiles": "COc1cc(C)c(C)cc1S(=O)(=O)N1CCCc2ccccc21", "B-score": "-10.8 (active)"}, {"smiles": "COC(=O)/C=C\\C(=O)Nc1cccc([N+](=O)[O-])c1", "B-score": "-4.72 (active)"}, {"smiles": "CCc1nnc(NC(=O)CSc2nc(SC)ns2)s1", "B-score": "inactive"}, {"smiles": "Cc1cccc(C)c1NC(=O)C1CCCN1C(=O)OC(C)(C)C", "note": "(stereo unspecified)", "B-score": "inactive"}, {"smiles": "Cn1c(=O)c([N+](=O)[O-])c(Oc2ccccc2)c2ccccc21", "B-score": "-29 (active)"}, {"smiles": "N#Cc1c(NC(=O)CCCN2C(=O)c3ccccc3C2=O)oc(-c2ccccc2)c1-c1ccccc1", "B-score": "-21.8 (active)"}, {"smiles": "Nc1c(Cl)cc(-c2csc(N3CCCC3c3nc4cc(Cl)c(Cl)cc4n3CCOCCO)n2)cc1Cl", "note": "(stereo unspecified)", "B-score": "inactive"}, {"smiles": "COc1cccc(C(=O)N2CCC(n3nccc3NC(=O)C3CCOC3)CC2)c1", "note": "(stereo unspecified)", "B-score": "inactive"}, {"smiles": "CCOC(=O)c1cc(NC(=O)SCC(=O)O)c(C)nc1C", "B-score": "inactive"}, {"smiles": "O=C(c1ccc2c(c1)N(Cc1ccc(F)cc1)C(=O)c1ccccc1S2(=O)=O)N1CCN(c2ccccn2)CC1", "B-score": "-4.74 (active)"}, {"smiles": "Cc1nc2cccnc2nc1C", "B-score": "inactive"}, {"smiles": "Cc1ccc(OCCCC(=O)Nc2ccc3c(c2)OCCO3)cc1", "B-score": "inactive"}, {"smiles": "COc1cccc2c1OCC(CN1CCN(C3CCCCC3)C(CCO)C1)=C2", "note": "(stereo unspecified)", "B-score": "inactive"}, {"smiles": "CCOC(=O)CNC(=O)CN1C(=O)CCSc2ccccc21", "B-score": "inactive"}, {"smiles": "O=C(OCC(=O)N1CCN(C(=O)c2ccco2)CC1)c1cccc(O)c1", "B-score": "inactive"}, {"smiles": "O=C(CSc1ccccn1)N1CCN(S(=O)(=O)c2ccc(Cl)cc2)CC1", "B-score": "inactive"}, {"smiles": "O=C(c1ccc2c(c1)C(=O)N(c1ccc(Cl)cc1)C2=O)N1CCN(c2ccccn2)CC1", "B-score": "inactive"}, {"smiles": "COc1ccc(N2CCN(C(=S)Nc3ccc(S(N)(=O)=O)cc3)CC2)cc1", "B-score": "inactive"}, {"smiles": "O=C(NCCN1CCCC(O)C1)c1cc(COc2c(F)cccc2F)on1", "note": "(stereo unspecified)", "B-score": "inactive"}, {"smiles": "CCOc1cc(/C=C2/N=C(c3ccc(C(C)(C)C)cc3)OC2=O)cc(Cl)c1OS(C)(=O)=O", "B-score": "inactive"}, {"smiles": "C#CCOCCOCCOCCNc1nc(N2CCN(C(=O)Cn3cc(CCCCN)nn3)CC2)nc(N2CCN(C(=O)[C@H](CCCCN)n3cc(CCC(=O)O)nn3)CC2)n1", "B-score": "inactive"}, {"smiles": "COc1ccc(C(=O)OCC(=O)NCC2CCCCC2)cc1S(=O)(=O)N1CCCc2ccccc21", "B-score": "inactive"}, {"smiles": "Nn1c(SCC(=O)NC(=O)NC2CCCC2)nnc1-c1ccccc1F", "B-score": "inactive"}, {"smiles": "Cc1ccccc1OCCC(=O)OCC(=O)NCCc1ccc(S(N)(=O)=O)cc1", "B-score": "inactive"}]}]}
